# Out of some 350,000 compounds screened, about 31,000 (8.9%) were called active. Not shown: some 15% with an inconclusive outcome. Many of the other results were omitted from the sample, so actives are more common in it than they were. A number with no mark means an inactive call. The call rests on the fitted dose curve; in most records, active means well fitted inhibition curve with a large enough effect; inconclusive means small, poorly fitted or top-dose-only effect; inactive means no such curve, though single readings can be large or run the other way.
# Biological target: Histone-lysine N-methyltransferase EHMT2 (Homo sapiens) (UniProt Q96KQ7)
# Assay: qHTS Assay for Inhibitors of Histone Lysine Methyltransferase G9a; further: nearly all actives have a fitted effect of over 75% in size
# Conditions: G9a H3K9 monomethylation, AlphaScreen, 2 h; series mostly up to 59 µM; activity, negative = inhibition: at the top concentration
# From the text: Methylated lysines, on the N-terminal tails of histone proteins serve as epigenetic markers to recruit factors that can then modify local chromatin structure to lead to functional consequences. G9a and other members of the SUV39 family of the SET domain-containing superfamily of histone lysine methyltransferases (HMT) have been identified to specifically methylate Lys9 of histone H3 (H3K9). G9a catalyzes the mono- and di-methylation of H3K9 in mammalian euchromatic regions, where the resulting H3K9me2 is indicative of transcriptional repression. […] The inhibition of G9a will result in transcriptional activation and work synergistically with DNA methyltransferase and histone deacetylase inhibitors, to kill cancer cells. This qHTS assay for identification of G9a inhibitors is a chemiluminescence based AlphaScreen (PerkinElmer). Methylation of biotinylated-histone peptide is measured through specific antibody-based detection, in conjunction with streptavidin-coated donor and anti-IgG antibody-coated acceptor beads. The method is particularly well suited for detection of inhibitors acting by the desired histone peptide competitive mechanism and is applicable to testing other HMTs. Although AlphaScreen has significant advantages with its utility in a variety of epigenetic target assays, the primary screening data provided in this deposition should be used with caution due to the prevalence of screening artifacts. An AlphaScreen counterscreen is highly recommended to be run against any putative actives to eliminate non specific artifacts. Alternatively, one can use other AlphaScreen assays in PubChem to filter out promiscuous hits. Quinn et al. A chemiluminescence-based method for identification of histone lysine methyltransferase inhibitors. Mol Biosyst 6(5): 782-8. 2010. PMID: 20567762 [2] Baell,Holloway. New substructure filters for removal of pan assay interference compounds (PAINS) from screening libraries and for their exclusion in bioassays. J Med Chem. 53(7):2719-40. 2010. PMID: 20131845 NIH Molecular Libraries Probe Production Network [MLPCN] NIH Chemical Genomics Center [NCGC] Structural Genomics Consortium (SGC) NIH Grant: 5U54 MH084681-02
# To each well of a 1,536w plate, 2ul of HMT enzyme (final 20nM) were added, using a nanoliter dispenser. The G9a- and GLP-inhibitor BIX-01294 (CID: 25150857) are used as an intraplate control, with a 16-point titration in duplicate. A Kalypsys pin-tool transferred 23nl of library compound solution in DMSO to each well. Following a 15 min incubation of enzyme with compounds at room temperature, 1ul mixture of b-H3K9 peptide substrate (final 500nM) and SAM cofactor (final 20uM) were added. Reactions were allowed to proceed at room temperature for 2 hours. Methylated b-H3K9 peptide product was detected with 0.5 ug/mL rabbit polyclonal anti-monomethyl histone H3K9 antibody (Abcam Inc., Cambridge, MA) and 20 ug/mL each streptavidin-coated donor and anti-rabbit IgG acceptor AlphaScreen beads. Antibody and beads were added in a 1ul dispense, for a final volume of 4ul, and plates were incubated, protected from the light, for 10 min at room temperature. Microplates were then read on an EnVision multilabel plate reader using the 1,536 plate HTS AlphaScreen aperture (excitation time 80 ms, measurement time 240 ms).
# On the % scale 0 is the no-effect control and ±100 the full control effect; potency means the concentration at half of the fitted maximal effect.
# Histone-lysine N-methyltransferase EHMT2 (Homo sapiens), sequence (Q96KQ7 913-1193 limits assumed): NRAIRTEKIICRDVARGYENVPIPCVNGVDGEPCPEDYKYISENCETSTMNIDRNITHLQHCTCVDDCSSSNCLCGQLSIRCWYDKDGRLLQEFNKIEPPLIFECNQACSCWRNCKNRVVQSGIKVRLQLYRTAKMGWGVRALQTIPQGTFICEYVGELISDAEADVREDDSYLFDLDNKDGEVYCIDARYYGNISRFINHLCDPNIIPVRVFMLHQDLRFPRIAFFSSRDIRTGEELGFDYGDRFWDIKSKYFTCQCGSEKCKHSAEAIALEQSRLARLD
Compound,Potency,"activity, negative = inhibition"
Cc1cc(/C=N/Nc2ccc([N+](=O)[O-])cn2)c(C)n1-c1cccc(C(=O)O)c1,15.8 µM (active),–
O=C(Nc1ccc(F)cc1)N1CCCC(c2nc3c(nnn3Cc3ccccc3Cl)c(=O)[nH]2)C1 (configuration not stated),–,0.052% [at 102 µM]
Cc1nc(N)nc(SCc2ccc([N+](=O)[O-])cc2)c1N,–,-1.52% [at 12.7 µM]
O=S(=O)(Nc1cc(Cl)ccc1N1CCOCC1)c1ccccc1Cl,–,13.1% [at 2.33 µM]
Cc1n[nH]c(=O)c2c(NC(=O)COC(=O)c3ncc(Cl)c(Cl)c3Cl)oc(C)c12,–,5.9% [at 0.501 µM]
COc1cc(C(=O)NCCc2csc3nc(-c4ccccc4C)nn23)cc(OC)c1OC,–,38.2%
CN(C(=O)CN1C(=O)NC(C)(CCc2ccccc2)C1=O)c1ccccc1 (configuration not stated),–,-6.99% [at 102 µM]
CCOc1ccccc1CNC(=O)c1cnc2c(-c3ccc(OCC)c(OCC)c3)c(C)nn2c1C,–,-3.36%
O=[N+]([O-])c1ccc(N2CCNCC2)cc1NCc1cccnc1,–,1.92%
Cc1ccc(Cl)cc1-n1ncc2c(N3CCC(C(N)=O)CC3)ncnc21,–,2.61%
COc1cc(NC(=O)CCn2nc(C)cc2C)cc(OC)c1OC,–,7.03%
CCOc1ccccc1C(=O)NC1(C(F)(F)F)NC(=O)N(CCc2ccc(OC)c(OC)c2)C1=O (configuration not stated),–,-8.28%
COC(=O)CCc1sc(Nc2ccc(Br)cc2)nc1-c1ccc(OC)cc1,35.5 µM (active),–
Nc1c(N(Cc2ccco2)C(=O)c2cccc(F)c2)c(=O)[nH]c(=O)n1Cc1ccccc1,–,-3.15% [at 12.7 µM]
CCCCNC(=O)CCNC(=O)c1ccc(C(C)(C)C)cc1,–,-0.948% [at 102 µM]
CC(C(=O)Nc1ccc(S(=O)(=O)N2CCCC2)cc1)N(C)Cc1ccc(F)cc1 (configuration not stated),–,2.24% [at 2.33 µM]
Cc1ccc(CSc2nc3ccsc3c(=O)n2CCC(C)C)cc1,–,65.3%
N#C/C=C1\Sc2ccccc2C(=O)N1CC(=O)N1CCN(S(=O)(=O)c2ccccc2)CC1,70.8 µM (active),–
COc1cccc2sc(Nc3nc(C)c(C(C)=O)s3)nc12,–,34.5%
CCN(CCO)C(=S)Nc1cc(C(=O)OC)ccc1C(=O)OC,–,-9.82% [at 102 µM]
Cc1cc2c(cc1C)N(C(=O)CN1C(=O)c3ccccc3C1=O)C(C)(C)c1ssc(=S)c1-2,28.2 µM (active),–
Cc1ccc(N(Cc2cc3ccccc3[nH]c2=O)C(=O)c2cccs2)cc1,–,-5.43%
Cc1ccc(F)cc1S(=O)(=O)Nc1cccc(C(=O)N2CCCC(C(N)=O)C2)c1 (configuration not stated),–,-6.54%
CCN1CCN(CC(=O)Nc2sc3c(c2C#N)CCC3)CC1,70.8 µM (active),–
Cc1nnc(N2CCC(C(=O)Nc3ccc(F)cc3)CC2)c2nn(-c3ccc(Cl)cc3)c(C)c12,–,-2.85%

Compound,Potency,"activity, negative = inhibition"
Cc1nnc(Sc2nc3c(c(=O)[nH]c(=O)n3C)n2Cc2ccccc2)s1,–,17.7% [at 12.7 µM]
O=C(/C=C/c1ccco1)NC(=S)N1CCCCC1,70.8 µM (active),–
O=c1[nH]nc(CSCc2ccccc2Cl)[nH]1,–,-25.8%
O=C(COc1cccc2c1CCNC2=O)NC1CCCCC1,–,8.64% [at 0.501 µM]
CCOC(=O)N1CCN(CCC(=O)Nc2ccccc2)CC1,–,-0.171% [at 0.501 µM]
O=C(NCc1ccco1)c1ccc([N+](=O)[O-])cc1Cl,–,17.2% [at 102 µM]
Cc1ccc(NC(=O)COC(=O)CN2CCCCCC2=O)c(C)c1,–,-2.73%
Cc1sc(C2C(C#N)=C(N)N(c3cccc(Cl)c3)C3=C2C(=O)CCC3)cc1CN1CCOCC1 (configuration not stated),15.8 µM (active),–
COc1ccccc1CC(=O)Nc1ccc(S(=O)(=O)N2CCCC2)cc1,–,10.5% [at 102 µM]
CCn1c(=O)c(C(=O)NCc2ccc3c(c2)OCO3)c(O)c2ccccc21,–,8.89% [at 0.501 µM]
CCCc1[nH]nc2c1C(c1ccc(OC(=O)c3ccco3)cc1)C(C#N)=C(N)O2 (configuration not stated),–,-8%
CC(C)(C)OC(=O)N1CCC(c2c(C(=O)N3CCN(c4cccc(Cl)c4)CC3)cnn2-c2cccc(Cl)c2)CC1,–,-27.2%
COc1ccccc1C(CNC(=O)c1cccc(S(=O)(=O)Nc2ccc(F)cc2)c1)N(C)C (configuration not stated),–,17.4% [at 12.7 µM]
O=C(Cc1cccs1)Nc1cccc(-c2nc3ccccc3[nH]2)c1,–,-2.95%
COc1ccc(C)cc1NC(=O)CNCc1cccs1,–,4.36% [at 102 µM]
CC(C)n1ncc2c(C(=O)Nc3ccc(CC#N)cc3)cc(C3CC3)nc21,–,10% [at 2.33 µM]
CCOC(=O)[C@H]1[C@H]2COc3ccc(C)cc3[C@@H]2N2C(=O)CN(Cc3ccc(F)cc3)C(=O)[C@@]12C,–,9.53% [at 0.501 µM]
COc1ccc(NC(=O)CSc2nnc(Cc3ccccc3)c(=O)n2N)cc1,–,-45.5% [at 102 µM]
CC(C)CCN(C(=O)Nc1ccc(Cl)c(Cl)c1)C(C)c1cccs1 (configuration not stated),–,24.7%
COC(=O)C1(C)CC1(c1ccccc1)c1ccccc1 (configuration not stated),–,48.6% [at 102 µM]
CC(=O)N(c1ccc2oc(=O)sc2c1)S(=O)(=O)c1ccc(C)cc1,25.1 µM (active),–
N#C/C(=C\C1=C(N2CCOCC2)C(=C\c2ccccc2)/CC1)C(=O)Nc1ccccc1F,7.08 µM (active),–
CCCCSc1ncnc2c1sc1nc(N3CCOCC3)c3c(c12)CCCC3,–,-8.07%
O=C(NC(=S)Nc1ccc2oc(=O)ccc2c1)c1ccc(-c2cccc(Cl)c2Cl)o1,10 µM (active),–
O=C(Nc1ccccc1N1CCOCC1)c1ccncc1,–,-10.3% [at 2.33 µM]

Compound,Potency,"activity, negative = inhibition"
Cc1ccc(NC(=O)CSc2cccc3cccnc23)c(C)c1,–,-27.5% [at 102 µM]
CCCNC(=O)c1ccc2c(c1)ncn2-c1ccc(C)cc1C,–,-1.33%
COc1cccc(NC(=O)CN(C)C(=O)c2cc(C3CC3)nn2-c2ccccc2)c1,–,1.72% [at 2.33 µM]
Cc1cccc(NC(=S)Nc2ccc(Cl)c(Cl)c2)c1,–,2.94% [at 102 µM]
CCn1nc(C(=O)NNC(=O)C2CSC3(C)CCC(=O)N23)c2ccccc2c1=O (configuration not stated),–,2.22% [at 12.7 µM]
O=C(Nc1cccc2cccnc12)c1cccc(N2C(=O)CCC2=O)c1,–,1.61%
COc1cc(CN(C(=O)c2ccccc2Br)c2ccccn2)cc(OC)c1OC,–,-32.7%
COc1cccc(NC(=O)CSC2=Nc3ccccc3C3=NC(CC(=O)NC4CCCCC4)C(=O)N23)c1 (configuration not stated),–,-0.713%
Cc1ccc(CS(=O)(=O)c2ncc(Cl)c(C(=O)Nc3nnc(C)s3)n2)cc1,14.1 µM (active),–
Cc1ccc2[nH]cc(CCCN3C(=O)c4ccccc4C3=O)c2c1,44.7 µM (active),–
Cc1ccc(CNC(=O)c2c(O)nc3c(C)cccn3c2=O)cc1,–,-10.5%
Cc1ccccc1C(=O)Nc1cc(C)c(O)c(-c2nc3ccccc3o2)c1,–,0.528%
Cc1cc(C)n2nc(C(=O)OCC(=O)N(C)CC(=O)Nc3ccc(F)cc3)nc2n1,–,-2.62% [at 12.7 µM]
Cc1cccc(N=C2NC(=O)/C(=C/c3cn(C)c4ccccc34)S2)c1,79.4 µM (active),–
CC(C)CN(C(=O)Cn1c(=O)cnc2ccccc21)C1CCS(=O)(=O)C1 (configuration not stated),–,2.69% [at 102 µM]
COc1ccc(Nc2cc(Cl)ccc2C(=O)O)cn1,2.24 µM (active),–
C/C(=N\N)c1c(-c2ccccc2)c2cc(Br)ccc2[nH]c1=O,–,0.552% [at 102 µM]
COCCCN(C(=O)CSCc1ccc(C)cc1)c1c(N)n(Cc2ccccc2)c(=O)[nH]c1=O,–,-49.2% [at 102 µM]
CCCCc1nc2ccccc2c(NC(=O)CN2CCN(C)CC2)c1CCC,10 µM (active),–
Cc1cccc(N=C2SC(C)CN2C(=O)CN2C(=O)NC3(CCCC3)C2=O)c1 (configuration not stated),–,-1.2% [at 0.501 µM]
C=CCn1c(CCc2ccc(OC(C)C)cc2)n[nH]c1=S,–,9.89% [at 102 µM]
COc1ccc(CC(NC(C)=O)C(=O)NC2CCN(C(=O)c3ccc(Cl)cc3)CC2)cc1 (configuration not stated),–,-11.3% [at 102 µM]
COc1ccc(CNC(=O)c2ccc3oc(C(C)C)nc3c2)cc1,–,12% [at 0.501 µM]
CN(CC(=O)Nc1ccccc1C(F)(F)F)C(=O)Cc1ccccc1F,50.1 µM (active),–
COc1ccc(S(=O)(=O)NC(C)C(=O)Nc2cccc([N+](=O)[O-])c2)cc1 (configuration not stated),50.1 µM (active),–

Compound,Potency,"activity, negative = inhibition"
COc1cc(NC(=O)Cn2nc(-c3ccc(C)c(C)c3)ccc2=O)cc(OC)c1,–,2.48%
CC(=O)NC(=S)NNC(=O)c1ccc(Br)cc1,8.91 µM (active),–
CC(O)COc1ccccc1 (configuration not stated),–,25.5%
CC(=O)Nc1ccc2nc(SCCOc3cc(C)cc(C)c3)sc2c1,–,-9.85%
O=[N+]([O-])c1ccc(N/N=C/c2ccccc2)cc1,–,-4.27% [at 102 µM]
CCOc1ccccc1N1CCN(C(=O)c2ccc3[nH]c(C)c(C)c3c2)CC1,79.4 µM (active),–
CCCCn1c(SCC(=O)N2CCOCC2)nc2c1c(=O)n(C)c(=O)n2C,–,-10.6%
CCC1=Nc2cc(C(=O)NCCCOC(C)C)ccc2Sc2ccc(C)cc21,–,1.84%
COc1cc(/C=C2/C(=O)NN(c3ccc(F)cc3)C2=O)cc([N+](=O)[O-])c1O,39.8 µM (active),–
CN(C)c1ccc(/C=N/NC(=O)C(O)c2ccc(Br)cc2)cc1 (configuration not stated),–,-46.3% [at 102 µM]
NS(=O)(=O)c1ccc(CCNC(=O)CCCCCn2c(=O)[nH]c3ccccc3c2=O)cc1,–,7.65%
COc1ccc(-c2nc(Cn3c(=O)cc(C)c4c(C)nn(-c5ccccc5)c43)c(C)o2)c(OC)c1,–,-47.2%
O=C1[C@H]2[C@@H](c3ccc(Cl)cc3)N3C(=O)N(c4cccc(F)c4)C(=O)[C@@]3(Cc3ccccc3)[C@H]2C(=O)N1C1CCCCC1,–,-8.78% [at 2.33 µM]
CCOc1ccccc1NS(=O)(=O)c1cc2c3c(c1)C(C)C(=O)N3CCC2 (configuration not stated),–,5.21% [at 102 µM]
CCOc1cc(C(=O)O)ccc1OCCOc1ccccc1,–,-19.4% [at 102 µM]
Clc1nc(NC2CCCC2)nc(N2CCOCC2)n1,–,-4.76% [at 102 µM]
O=C(Nc1ccccc1)Nc1ccccc1C(=O)NCc1ccco1,–,0.665% [at 12.7 µM]
CC(=O)Cc1nsc(NC(=O)c2ccc(Cl)cc2Cl)n1,–,-27.6% [at 102 µM]
COc1cccc(NC(=O)CN2C(=O)c3ccccc3Sc3ncccc32)c1,–,-3.8%
Cc1ccc(C)c(OCCC(=O)Nc2cccc(S(=O)(=O)N3CCCC3)c2)c1,–,6.86% [at 0.501 µM]
Cc1cccc(N2Cc3ccccc3C2=NC(=O)c2ccc(Cl)nc2)c1,11.2 µM (active),–
CC(=O)Nc1ccc(NC(=O)c2sc3nc4c(c(-c5ccc(C)cc5)c3c2N)CCC4)cc1,–,-37.6%

# Source: PubChem BioAssay AID504332 (National Center for Advancing Translational Sciences (NCATS), 2011)
